Out of some 300,000 compounds screened, about 22,000 (7.3%) were called active. Inconclusive results (about 2%) are left out. Rule as the data show it: active = activity score below about -60%; inconclusive = mostly about -28% to -61%; inactive = positive scores. This excerpt belongs to a sample that is enriched for actives.
Test: Activators via SNCA 5'UTR binding, MLPCN (AID 1814)
Details: alpha-synuclein 5'UTR reporter, activators screen; stronger effect = lower value; tested at 7.5 µM

Row | SMILES | activity score
1 | O=c1c(-c2cccc(Cl)c2)c[nH]n1-c1ccccc1 | -74.9% (active)
2 | COc1ccc(C(=O)Nc2nncs2)c(OC)c1 | -106% (active)
3 | CN1C(=O)/C(=C/C=C2\SCCN2C)OC1=S | -169% (active)
4 | O=c1c2c(-c3ccccc3)ccnc2[nH]n1-c1ccccc1 | -127% (active)
5 | CC(=O)NNC(=O)c1csc(Cc2c(Cl)sc3ccc(Cl)cc23)n1 | 67.1% (inactive)
6 | Cc1cc(NC(=O)c2ccc(F)cc2)ccc1NC(=O)c1ccco1 | -63.3% (active)
7 | O=C(Nc1ccc2oc(-c3ccc4ccccc4c3)nc2c1)c1cccs1 | -233% (active)
8 | O=C(Nc1ccc2c(c1)OCCO2)c1cnccn1 | -68.9% (active)
9 | S=c1nc(C23CC4CC(CC(C4)C2)C3)nc2sccn12 | -162% (active)
10 | O=C(CN1C(=O)C2C3C=CC(C3)C2C1=O)Nc1nc(-c2ccccn2)cs1 (centres undefined) | 82.4% (inactive)
11 | COC(=O)c1c(NC(=O)c2cccs2)sc2c1CCCC2 | -128% (active)
12 | COC(=O)c1ccc(/C=N/N2C(C)CCCC2C)cc1 (centres undefined) | -172% (active)
13 | Clc1ccc(-c2nnc(SCc3nc4ccccc4s3)o2)cc1 | -162% (active)
14 | COc1ccc(OC)c(/C(C)=N\NC(=O)c2cc3cc(Cl)ccc3n2C)c1 | -215% (active)
15 | Cc1ccc(C)c(NC(CC(=O)c2ccccc2)C(=O)OCC(=O)c2cccs2)c1 (centres undefined) | -96.3% (active)
16 | Nn1c(SCc2ccccc2)nnc1C1CCCCC1 | -110% (active)
17 | N#Cc1ccc(C2N=C(c3ccccc3)NO2)cc1 (centres undefined) | -107% (active)
18 | CCC(=O)/C(=C(/O)c1ccccc1)c1nc2ccccc2[nH]1 | -69% (active)
19 | CCc1ccc2c(c1)C1(NN=C(c3ccccc3)S1)C(=O)N2 (centres undefined) | 71.7% (inactive)
20 | CC(=O)Nc1cccc(-c2cnc3ccccc3n2)c1 | -207% (active)
21 | COc1ccc(-n2nc(C(=O)NCC(=O)N3CCN(c4ccccc4OC)CC3)c3ccccc3c2=O)c(OC)c1 | -64% (active)
22 | COc1ccc(OCC(=O)Nc2cc(C)c(Cl)cc2OC)c([N+](=O)[O-])c1 | -102% (active)
23 | COc1ccc(NC(=S)N2N=CCC2c2ccccc2)cc1 (centres undefined) | -137% (active)
24 | O=C1Nc2ccccc2C12Nc1ccccc1S2 (centres undefined) | -83.2% (active)
25 | COCc1cc(C)nc(SCC(=O)Nc2cccc(C)c2)c1C#N | -67.6% (active)
26 | CN1c2ccc(C=O)c3c(C=O)ccc(c23)N(C)C1(C)C | 67% (inactive)

Row | SMILES | activity score
27 | CC(C)(C)C1CCc2c(sc3nc(SCC(N)=O)nc(N)c23)C1 (centres undefined) | -196% (active)
28 | C=CCn1c(=NC(=O)c2cccs2)sc2cc(NC(C)=O)ccc21 | -164% (active)
29 | O=c1[nH]c(/C=C/c2cccc(Br)c2)nc2ccccc12 | -125% (active)
30 | CCC(=C/c1sc2ccc3ccccc3c2[n+]1C)/C=C1\Sc2ccc3ccccc3c2N1C | -122% (active)
31 | N#C/C=C\Oc1ccc(Cl)cc1N | -166% (active)
32 | O=C(CSC1=NCCS1)Nc1nc(-c2ccccc2)cs1 | -83% (active)
33 | Cc1cccc(NC(=O)Nc2ccc3c(c2)OCO3)n1 | -251% (active)
34 | Cc1ccc(NC(=O)Nc2ccccc2)c(Br)c1 | -192% (active)
35 | O=C(CSc1nnnn1C1CCCC1)N1CCCCC1 | -88% (active)
36 | O=C(NC(Nc1nc2ccc([N+](=O)[O-])cc2s1)(C(F)(F)F)C(F)(F)F)c1ccccc1 | 94.1% (inactive)
37 | O=C(OCc1ccc(-c2ccccc2)cc1)c1cccc(O)c1 | -109% (active)
38 | N/C(=N\OC(=O)c1ccc2c(c1)OCO2)c1ccc(Br)cc1 | -162% (active)
39 | CCCCC(=O)Nc1nc(C)c(-c2csc(Nc3ccc(Cl)cc3)n2)s1 | -62.8% (active)
40 | COc1ccc(CCc2nc(-c3cccs3)no2)cc1 | -148% (active)
41 | Cc1c(C(=O)Nc2ccccn2)oc2ccc(Br)cc12 | -122% (active)
42 | CCc1ccc(NC2Nc3cc(C)nn3S2)cc1 (centres undefined) | -79.3% (active)
43 | COc1ccc(CNC(=O)c2ccc3oc(C(C)C)nc3c2)cc1 | -118% (active)
44 | CCN1CCN(C(=O)CSc2ccc(C)cc2)CC1 | -69.7% (active)
45 | O=C(CCSc1ccccc1)N1CCN(c2ccccc2F)CC1 | -115% (active)
46 | COc1cccc(/C=C/c2ccc3ccccc3n2)c1OC(C)=O | 83.1% (inactive)
47 | COc1ccc(-c2nc3n(c2Br)CCC3)cc1 | -122% (active)
48 | O=C(c1ccc(Cl)cc1)c1cnc(Nc2ccccc2)s1 | -159% (active)
49 | Cc1nc2ccccc2nc(=O)c1NNc1ccc([N+](=O)[O-])cc1 | -109% (active)
50 | Cn1cc([N+](=O)[O-])c(C(=O)Nc2ccc3c(c2)OCCO3)n1 | -65.9% (active)
51 | Cc1ccc(NC(=O)c2oc3ccccc3c2C)c([N+](=O)[O-])c1 | -101% (active)
52 | O=C(Nc1ccccc1)c1cc2ccccc2[nH]1 | -180% (active)

Row | SMILES | activity score
53 | CCOC(=O)N/N=C/c1cn(Cc2ccccc2Cl)c2ccccc12 | 42.5% (inactive)
54 | OC(COc1ccc2ccccc2c1)CN1CCOCC1 (centres undefined) | -72.5% (active)
55 | O=C(NC1CCCCCCC1)c1cccs1 | -77.8% (active)
56 | COc1ccc(-c2nc(-c3ccccc3)no2)c(OC)c1 | 68.9% (inactive)
57 | CCC(=O)Oc1cccc(C(=O)Nc2ccc(-c3nnc(-c4ccco4)o3)cc2)c1 | -227% (active)
58 | O=C(N/N=C/c1ccc([N+](=O)[O-])o1)c1cccc(S(=O)(=O)N2CCOCC2)c1 | -81.1% (active)
59 | COc1ccc(NC(=O)CSc2nc(SC)ns2)c(OC)c1 | -118% (active)
60 | O=C(Nc1cccc([N+](=O)[O-])c1)N1CCc2ccccc2C1 | -99.5% (active)
61 | Cc1ccc(NC(=O)Nc2cccc(C(F)(F)F)c2)nc1 | -115% (active)
62 | C=CCNC(=O)c1cc(-c2ccccc2O)on1 | -65.4% (active)
63 | COc1cccc(C(=O)Nc2cc3c(cc2Br)OCCCO3)c1 | -98.2% (active)
64 | Cc1ccc(-c2nc(-c3cccnc3)sc2CC(=O)Nc2ccc(C)c(Cl)c2)cc1 | 54.1% (inactive)
65 | CC(C)n1cnc2c(Nc3cccc(Cl)c3)nc(N(CCO)CCCO)nc21 | 64.7% (inactive)
66 | O=C(NCc1ccccn1)c1cc2ccccc2oc1=O | -79.8% (active)
67 | COc1ccc(-c2noc(-c3ccc(C)cc3)n2)cc1 | -153% (active)
68 | COc1cccc(C(=O)Nc2nc3ccc(S(C)(=O)=O)cc3s2)c1 | -102% (active)
69 | CS(=O)(=O)N1CCc2nc(-c3ccccc3)sc2C1 | -90.2% (active)
70 | O=C(CSc1ccccc1)Nc1ccc(C(=O)Nc2cccc(O)c2)cc1 | -104% (active)
71 | Cc1[nH]c(=O)c(C(=O)/C=C/c2ccccc2)c2c1CCCC2 | -146% (active)
72 | COc1ccc(C(=O)Nc2sc(C)c(C)c2CN2CCOCC2)cc1 | -83.7% (active)
73 | Cc1ccc2nc(-c3ccc(SCC(=O)Nc4cc(C)on4)nc3)[nH]c2c1 | -160% (active)
74 | CCn1c(=O)c2cc(C(=O)Nc3cccc(C(C)=O)c3)sc2c2ccccc21 | -66.3% (active)
75 | COc1cccc(/C=N/Nc2cc(C)nc(-c3ccccc3O)n2)c1O | 82.8% (inactive)
76 | COc1cccc2cc(C(N)=O)/c(=N\NC(=O)c3ccccc3)oc12 | -61.9% (active)
77 | CCOc1ccc(N2C(=O)CC(N(O)c3ccccc3)C2=O)cc1 (centres undefined) | -65% (active)
78 | CC1CCN(C(=S)c2ccc(-c3ccc(Cl)cc3Cl)o2)CC1 | -91.3% (active)

Row | SMILES | activity score
79 | CC1CCc2c(sc3nc4n(c(=O)c23)CCS4)C1 (centres undefined) | -71.6% (active)
80 | Cc1ccc(NC(=O)C(=O)NCc2ccco2)c(C)c1 | -101% (active)
81 | COc1ccccc1C1=Nc2cccc3cccc(c23)N1 | -62.4% (active)
82 | Cn1ccnc1-c1nnn(-c2ccc(F)cc2)n1 | -89.8% (active)
83 | Cc1c(C(=O)Nc2ccccc2)sc2nc3n(c(=O)c12)CCCCC3 | -136% (active)
84 | CCOC(=O)c1cccc(NC(=O)c2ccc(F)cc2F)c1 | -127% (active)
85 | Cc1c(C(=O)N2CCCc3ccccc32)oc2ccccc12 | -96.2% (active)
86 | O=C(Nc1ccccc1)c1ccc2nsnc2c1 | -119% (active)
87 | Cc1c(C(=O)OC(C)C)sc(NC(=O)c2cccnc2)c1C#N | -80.1% (active)
88 | CC(C)(C)c1cc(C(=O)N/N=C/c2ccc([N+](=O)[O-])s2)n[nH]1 | 64% (inactive)
89 | O=C(Nc1ccc2c(c1)CCC2)c1ccc(Br)s1 | -159% (active)
90 | C=CCc1c(C)nc2cc(-c3ccccc3)[nH]n2c1=O | -102% (active)
91 | CSc1ccccc1-c1nnc(-c2ccc(Cl)cc2)o1 | -146% (active)
92 | CCN1CCN(c2ccc(NC(=O)c3cnccn3)cc2)CC1 | -97.4% (active)
93 | O=C(/C=C/c1ccc([N+](=O)[O-])o1)NNC(=O)c1ccc(F)cc1 | -94.3% (active)
94 | O=C(CSc1ccccn1)Nc1nc2c(ccc3ccccc32)s1 | -63.2% (active)
95 | CC(=O)Oc1ccccc1C(=O)Nc1ncc([N+](=O)[O-])s1 | -68.7% (active)
96 | Cc1cc(C(=O)NCCc2ccc(Cl)cc2)c(C)o1 | -131% (active)
97 | CCCCCCOC(=O)NCC(O)c1ccccc1 (centres undefined) | -126% (active)
98 | Cc1nn(C)cc1CNC(=O)Nc1ccc(Cl)cc1 | -69.4% (active)
99 | O=c1oc2ccccc2cc1-c1csc(Nc2ccc(O)cc2)n1 | -171% (active)
100 | O=C(Nc1ccc(F)cc1)c1cc2c(s1)CCCC2 | -165% (active)
101 | CCCCOc1ccc(-c2nnc(-c3ccco3)o2)cc1 | 60.2% (inactive)
102 | CC(=O)c1ccc(NC(=O)CCc2nnc3ccc(NCc4ccco4)nn23)cc1 | -95.3% (active)
103 | CCC(=O)Nc1nc2ccccc2n1Cc1ccccc1C | 65.5% (inactive)
104 | Nc1scc(-c2ccncc2)c1Cl | -79.4% (active)

— PubChem BioAssay AID1814 (Broad Institute, 2009)
